Assay results: PubChem BioAssay AID493168 (National Center for Advancing Translational Sciences (NCATS), 2011)
Records with an inconclusive call do not appear. Entries that show only a call come without a potency. Calls of active or inactive are those of the source. Calls come from the whole dose curve; as a rule, active = well fitted inhibition curve with a large enough effect; inconclusive = small, poorly fitted or top-dose-only effect, or effect the other way; inactive = flat fitted curve, though single readings scatter.

Biological target: Ubiquitin carboxyl-terminal hydrolase 2 (Homo sapiens) (UniProt O75604)
Assay: Confirmation Assay for Inhibitors of Ubiquitin-specific Protease USP2a Using CHOP2 as the Reporter; note: nearly all actives have a fitted effect of over 55% in size
Conditions: USP2 core, Ub-CHOP2 coupled reporter fluorescence; series mostly up to 38.3 µM
Procedure, shortened: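 Ub-CHOP2 cleavage coupled to reporter activation was read by fluorescence after 60 min at RT, with 25 nM final Ub-CHOP2 and substrate. Enzyme (10 nM final USP2 core) first sat 30 min with compound; data were normalized to NEM and fitted to concentration-response curves.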
Potency is the fitted concentration of half-maximal effect.

Sequence of Ubiquitin carboxyl-terminal hydrolase 2 (Homo sapiens) (O75604 whole entry, looked up): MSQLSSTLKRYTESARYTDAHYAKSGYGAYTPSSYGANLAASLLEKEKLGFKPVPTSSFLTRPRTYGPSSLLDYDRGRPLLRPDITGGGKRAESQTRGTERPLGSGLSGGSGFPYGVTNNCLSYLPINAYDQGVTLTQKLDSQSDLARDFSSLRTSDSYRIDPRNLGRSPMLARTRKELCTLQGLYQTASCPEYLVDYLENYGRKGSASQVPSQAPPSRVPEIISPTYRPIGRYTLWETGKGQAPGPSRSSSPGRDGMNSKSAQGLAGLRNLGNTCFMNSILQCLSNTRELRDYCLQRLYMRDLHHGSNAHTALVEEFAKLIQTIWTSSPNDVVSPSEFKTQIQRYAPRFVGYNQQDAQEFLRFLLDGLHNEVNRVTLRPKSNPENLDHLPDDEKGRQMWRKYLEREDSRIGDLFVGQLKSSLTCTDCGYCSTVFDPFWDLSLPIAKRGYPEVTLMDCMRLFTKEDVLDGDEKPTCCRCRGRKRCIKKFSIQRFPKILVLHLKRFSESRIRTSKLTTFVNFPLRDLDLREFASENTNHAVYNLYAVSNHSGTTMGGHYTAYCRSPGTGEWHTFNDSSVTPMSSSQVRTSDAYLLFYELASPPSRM

SMILES	Potency
c1coc(CNC2CCCCCCC2)c1	inactive
Cn1c(C(=O)NCCN2CCOCC2)cc2c(=O)n(C)c3ccccc3c21	inactive
CN(C)c1ccc(-c2ccccc2)nn1	inactive
C/C(=N/NC(=O)c1cc2ccccc2cc1O)C1C(=O)c2ccccc2C1=O	5.85 µM (active)
COc1ccc(-c2[nH]ncc2/C=C(/C#N)C(=O)NC2CCCCC2)cc1	inactive
COc1ccc(-c2noc(CSc3nnc(Cc4ccccc4)n3-c3ccc(Cl)cc3)n2)cc1	inactive
CCn1c(COc2ccccc2)nnc1SCC(=O)CC(=O)Nc1ccccc1OC	inactive
CCOc1cc(/C=C/c2nc3cc(C)c(C)cc3s2)ccc1OCC(=O)N1CCOCC1	inactive
CC(C)CCn1c(CN2CCN(C(=O)c3ccco3)CC2)nc2c1c(=O)n(C)c(=O)n2C	inactive
O=C(Nc1nnc(-c2cccs2)o1)c1cccc(Oc2ccccc2)c1	inactive
COc1cccc(N2CCN(C(=O)CN(C)S(=O)(=O)c3ccc4c(c3)CCC(=O)N4)CC2)c1	inactive
O=C(COC(=O)c1cccc(S(=O)(=O)N2CCc3ccccc32)c1)NC1CCS(=O)(=O)C1 (configuration not stated)	inactive
CC(C)C(=O)N=c1sc2cc(F)cc(F)c2n1C	inactive
O=C(O)C(Cc1ccccc1)N1C(=O)/C(=C/C=C/c2ccco2)SC1=S (configuration not stated)	7.36 µM (active)
Nc1nc(NCCO)nc(NCC2CCCO2)c1[N+](=O)[O-] (configuration not stated)	inactive
CCOC(=O)CCCNC(=O)COC(=O)c1cccc(C)c1O	inactive
CS(=O)(=O)c1ccc(C(=O)Nc2nc(-c3ccco3)c(-c3ccco3)s2)cc1	inactive
CC(=O)c1ccc2c(c1)C1C=CCC1C(C(=O)O)N2 (configuration not stated)	11.7 µM (active)
COc1ccc(C(=O)OCC(=O)c2c[nH]c3ccccc23)c(OC)c1	inactive
C=CC[C@H](CC(=O)N[C@H](CO)Cc1ccccc1)C(=O)N[C@@H](COC(=O)[C@@H](CC=C)CC(=O)OC(C)(C)C)Cc1c[nH]c2ccccc12	inactive
Cn1c(SCc2nc3ccccc3s2)nnc1-c1cccs1	inactive
CCCCCCCCCCOC(=O)Cn1c(COc2ccc(Cl)cc2)[n+](C)c2ccccc21	18.5 µM (active)
Cc1ccc(C2=NC(=O)/C(=C/c3cc(O)c(O)c(Br)c3)S2)cc1	7.36 µM (active)
COC(=O)c1ccc(CSc2ncnc3ccccc23)o1	inactive

SMILES	Potency
O=C(CSc1nc(N2CCCCC2)nc(N2CCCCC2)n1)N1CCN(c2ccccc2)CC1	inactive
COc1ccc(NC(=O)CSc2nnc(-c3ccccc3Cl)n2Cc2ccco2)c(OC)c1	inactive
O=C(Cc1ccc(S(=O)(=O)N2CCOCC2)s1)Nc1nc2c(s1)CCCC2	14.7 µM (active)
Cc1nn(C)cc1CNC(=O)c1ccc(Br)o1	inactive
Cc1ccc(Nc2nc(N)nc(CN3CCN(C(=O)c4ccco4)CC3)n2)cc1Cl	inactive
CCSc1nc(N2CCCCC2)c2c(c1C#N)CCCC2	inactive
COc1ccc(-c2nc(C#N)c(NCC3CCCO3)o2)cc1OC (configuration not stated)	inactive
COC(=O)c1c(N2C(=O)CCC2=O)sc2c1CCCC2	inactive
COc1cccc(N2C(=O)C3CCCN3C2c2ccc(N(C)C)cc2)c1 (configuration not stated)	inactive
O=C(NNC(=O)c1cc2ccccc2cc1O)Nc1ccccc1F	inactive
O=C(CSCc1cnn(-c2ccccc2)c1-n1cccc1)NCC1CCCO1 (configuration not stated)	inactive
O=C(COc1ccccc1)NCc1nnc(SCC(=O)Nc2nccs2)n1-c1ccccc1	inactive
CCOC(=O)C1=CN(Cc2cccc(F)c2)S(=O)(=O)NC1c1ccc(Br)cc1F (configuration not stated)	inactive
COc1ccc(C(=O)N/C(=C\c2cccs2)C(=O)N2CCN(C)CC2)cc1OC	inactive
CSc1ncccc1C(=O)OCC(=O)N1CCOCC1	inactive
N#Cc1cccc(C(=O)N(CCc2ccccc2)Cc2cccs2)c1	inactive
Cn1c(C(=O)NCCCN2CCN(c3ccccc3F)CC2)cc2c(=O)n(C)c3ccccc3c21	inactive
CCCCOC1(c2ccccc2)NC(=S)NN=C1c1ccccc1 (configuration not stated)	inactive
Cc1c(N=C/C=C2\N(C)c3ccccc3C2(C)C)c(=O)n(-c2ccccc2)n1C	inactive
Cc1c(O)c(CN2CCCC2)cc2c3c(c(=O)oc12)CCC3	inactive
CCCSCCCNC(=O)CC1Oc2ccccc2NC1=O (configuration not stated)	inactive
O=C1OC[C@@H]2CCCN2C(=O)[C@@H](CC(=O)N(CCO)Cc2ccccc2)C/C=C\C[C@@H]1Cc1ccc(F)cc1	inactive
COc1ccc(NC(=O)c2cc(-c3ccco3)nc3ccccc23)cc1S(=O)(=O)N1CCOCC1	18.5 µM (active)
